Test results from PubChem BioAssay AID602248 (The Scripps Research Institute Molecular Screening Center, 2012).
About 1,700 (0.47%) of roughly 360,000 compounds were called active. The entries come from a sample that favours actives as a whole. Values without a mark were called inactive. No stated cut-off is given here; in the data, active means activation above about 15%; inactive means the rest.

Assay: counter-screen for M1 agonists: effect in parental CHO-K1 cells (AID 602248);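 further: untransfected CHO-K1 host cells lacking M1 receptor as counterscreen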
Details: Fluo-8 calcium fluorescence, at 3 µM, hits give high values, scaled to maximal ATP response, vehicle zero
Work on `CCOc1ccc(C(=O)NC2CCN(S(=O)(=O)CC)CC2)cc1` yielded an activation of 0.96%. For `Cc1ccc(S(=O)(=O)N(Cc2cc3ccccc3[nH]c2=O)CC2CCCO2)cc1` (stereo unspecified), the activation was 5.14%. Work on `O=C(O)CCCC(=O)Nc1ccc(Oc2cccc(C(F)(F)F)c2)nc1` yielded an activation of 0.38%. In the case of `O=C(Nc1nnc(C2CC2)s1)c1ccccn1`, the activation is reported as 0.38%. Work on `Cc1c(Cl)cccc1NC(=S)N(Cc1ccccc1)Cc1cccnc1` yielded an activation of 0.16%. `Cc1ccc(S(=O)(=O)NC(C)C(=O)Nc2ccccc2C(=O)N2CCCC2)cc1` (stereo unspecified) gave an activation of -0.4%. For `CC(C(=O)N1CCc2ccccc21)N(C)CC(=O)Nc1ccc(F)cc1` (stereo unspecified), the activation was 1.77%. With `Cc1ccc(S(=O)(=O)n2cccc2CO)cc1` the activation was -0.4%. `Cc1nc2cc(C(F)(F)F)ccc2n1CCNc1nc(-c2cc(Cl)c(N)c(Cl)c2)cs1` showed an activation of -0.4%. Molecule `CCCCNC(=O)c1nc(C2CCN(S(=O)(=O)c3ccc(F)c(F)c3)CC2)oc1-c1cccc(C(F)(F)F)c1` has an activation of 2.76%. `Cc1ccc(C)c2c1cc(C)c1nnc(SCC(=O)Nc3cccc(C(=O)O)c3)n12` gave an activation of 1.47%. Molecule `CC(C)N(Cc1ccccc1)C(=S)Nc1ccc(OC(F)F)cc1` has an activation of 3.54%. With `CCOC(=O)N1CCN(C(=O)c2ccc3c(c2)N(Cc2ccc(C)cc2)CCS3)CC1` the activation was 1.01%. Work on `CN(C)c1ccc(/C=N/NC(=O)c2ccc(Cn3cc(Br)cn3)o2)cc1` yielded an activation of 0.99%. `O=C(Nc1ccc2ccccc2c1)/C(=C\c1ccc2c(c1)OCO2)NC(=O)c1ccco1` showed an activation of 1.3%. With `CCN(CC)c1ccc2oc(=O)c(C)nc2c1` the activation was 28.8% (active). For `Oc1ccc2ccc3cccc[n+]3c2c1`, the activation was 25.3% (active). In the case of `Cc1cccc(C(=O)N2CCc3c([nH]c4ccccc34)C2CC(C)C)n1` (stereo unspecified), the activation is reported as 16.4% (active). Work on `O=C(CCCOc1ccccc1)Nc1cccc(C(=O)O)c1` yielded an activation of 0.45%. With `CSc1c(SCc2ccccc2)cnn(Cc2ccccc2)c1=O` the activation was 18.2% (active). In the case of `O=C(Nc1ccccc1)c1ccc2nsnc2c1`, the activation is reported as -0.09%. For `Cc1c(Cl)c([N+](=O)[O-])nn1Cc1ccc(C(=O)N/N=C\c2cc(Cl)ccc2O)o1`, the activation was 19.9% (active). With `N#CC1(Nc2ccc3c4c(cccc24)CC3)CCCCC1` the activation was 41% (active). In the case of `CC(=O)c1ccc(NC(=O)CSC(=S)N2CCCC2)cc1`, the activation is reported as 1.41%. For `COCCN(C(=O)CCC(=O)Nc1nccs1)C(C(=O)NCCC(C)C)c1ccc(F)cc1` (stereo unspecified), the activation was 0.22%. With `CC1CCC2(CC1)NC(=O)N(CC(=O)c1ccc3c(c1)OCO3)C2=O` (stereo unspecified) the activation was 1.72%. Molecule `Cc1ccc(S(=O)(=O)N(C)C)cc1NC(=O)COC(=O)C1COc2ccccc2O1` (stereo unspecified) has an activation of 1.48%. For `O=C(/C=C/c1c(Cl)cccc1Cl)NCc1ccccc1`, the activation was 0.05%. `CN(CCO)C(=O)c1nc[nH]c1C(=O)N(C)Cc1ccccc1` gave an activation of 0.53%. `COc1ccc(C)cc1NC(=O)C(OC(=O)c1cccc(S(=O)(=O)N(C)c2ccccc2)c1)c1ccccc1` (stereo unspecified) showed an activation of -0.35%. In the case of `Nc1ccc2nc3c(=O)[nH]c(=S)[nH]c3nc2c1`, the activation is reported as 21.2% (active). Work on `O=C(OCCN=C1NS(=O)(=O)c2ccccc21)c1cccc([N+](=O)[O-])c1` yielded an activation of 1.57%. With `CCC(C(=O)Nc1ccc(C(C)C)cc1)c1ccccc1` (stereo unspecified) the activation was 21.5% (active). For `CC(NC(=O)c1cccc2ccccc12)c1ccc2c(c1)CCCC2` (stereo unspecified), the activation was -0.03%. In the case of `CC(C)(C)S(=O)(=O)N1Cc2cc(CO)cc(CCO)c2[C@H]1CCO`, the activation is reported as 0.36%. With `Nc1c(C(=O)c2cccs2)sc2nsc(SCCN3CCCCC3)c12` the activation was 69.8% (active). `COc1cc(OC)c(N2CC(C(=O)Nc3cc(Cl)ccc3N3CCOCC3)CC2=O)cc1Cl` (stereo unspecified) showed an activation of 4.62%. In the case of `COc1ccc(S(=O)(=O)N2CCOCC2)c(C)c1C`, the activation is reported as 0.55%. `COc1cccc2c1C(=O)c1c(O)c3c(c(O)c1C2=O)CC(O)(C(C)=NNC(=O)c1ccc(Cl)c(Cl)c1)CC3OC1CC(N)C(O)C(C)O1` (stereo unspecified) gave an activation of 7.82%. In the case of `NC(=O)c1ccsc1NC(=O)COC(=O)COc1ccc(C=O)cc1`, the activation is reported as 16.2% (active). Molecule `CC1CCCCC12NC(=O)N(CC(=O)OCC(=O)NCc1ccc(F)cc1)C2=O` (stereo unspecified) has an activation of 0.23%. With `O=C(Nc1cccc(Cl)c1)Nc1ccccc1NS(=O)(=O)c1cccs1` the activation was 15.3% (active). `O=C(c1ccc(=O)[nH]c1)N(Cc1ccco1)C1(C(=O)NC2CCCCC2)CCCCC1` gave an activation of 0.04%. Molecule `CC(C)NC(=O)c1ccc(Sc2ccccc2)c([N+](=O)[O-])c1` has an activation of -0.3%. Molecule `Cc1nc(Cl)c(C#N)c2c1CCCC2` has an activation of 0.61%. Molecule `O=C(COc1ccc(F)cc1Br)NCC1COc2ccccc2O1` (stereo unspecified) has an activation of 0.07%. For `O=C(CNCc1ccc(Cl)cc1)Nc1cccc(C(=O)O)c1`, the activation was 18.2% (active). With `CN(C(=O)CN(CCO)CC(=O)N(C)C(C)(C)Cc1ccccc1)C(C)(C)Cc1ccccc1` the activation was 30.2% (active). In the case of `CCn1nnnc1SCC(=O)Nc1ccc(N(C)C)cc1`, the activation is reported as 0.31%. Molecule `CC(=O)N1CCC(N(C(=O)Nc2ccc(Cl)cc2)C(C)C)CC1` has an activation of 1.09%. Work on `COc1cncc(-c2cnc3sc(NCCc4ccccn4)nn23)c1` yielded an activation of 0.67%. `CC(C)(C)NC(=O)CN1CCC(NC(=O)C23CC4CC(CC(C4)C2)C3)CC1` showed an activation of 0.73%. `CC(C)CC(=O)NC(=S)Nc1ccc(F)cc1F` gave an activation of 1.3%. In the case of `CCCOCC(O)CC(CC)C(=O)NNC(=S)Nc1ccccc1` (stereo unspecified), the activation is reported as 0.03%. For `O=C(/C=C/c1c(F)cccc1Cl)Nc1nn[nH]n1`, the activation was 22% (active). With `Cc1nn(CC2CC2)c(=O)n1N(C)c1ncc(C(F)(F)F)cc1Cl` the activation was 1.05%. Work on `CCN1CCC(=NNC(=O)c2ccc(C)c([N+](=O)[O-])c2)CC1` yielded an activation of 0.82%. For `Cc1cc(C)c(/C=C2\C(=O)Nc3ccccc32)[nH]1`, the activation was 24.4% (active). `C=CC(=O)OCCOCCOCCOCCOC(=O)C=C` showed an activation of 0.44%. With `Cc1ccc(NC(=O)CC2S/C(=N/N=C3\CCCc4ccccc43)NC2=O)cc1` (stereo unspecified) the activation was 12.4%. Work on `Cc1ccc(C)c(S(=O)(=O)N2CCN(CC(=O)Nc3ccc([N+](=O)[O-])cc3)CC2)c1` yielded an activation of 6.2%. `COC(=O)COc1ccc2c(=O)c(Oc3ccccc3Br)coc2c1` showed an activation of 0.1%. Molecule `Cc1ccc(S(=O)(=O)N2CCCC(C(=O)N3CCN(C)CC3)C2)cc1` (stereo unspecified) has an activation of 1.9%. `O=C(CN(CC1CCCO1)C(=O)CNS(=O)(=O)c1ccc(F)cc1)NCc1ccco1` (stereo unspecified) showed an activation of 1.1%. In the case of `NS(=O)(=O)c1ccc(NC(=O)COC(=O)c2c3c(nc4ccccc24)/C(=C\c2ccc4c(c2)OCO4)CCC3)cc1`, the activation is reported as 17.2% (active). `Cc1ccc(S(=O)(=O)N(C)CC(=O)NCC(c2ccc(F)cc2)N2CCOCC2)cc1` (stereo unspecified) gave an activation of 0.75%. With `COCCNc1ncnc2c1nc1n2CCCC1` the activation was 0.47%. Molecule `Cc1ccccc1N/C(SCc1ccc(Cl)cc1)=C(/C#N)C(N)=O` has an activation of 0.43%. `OCCN1CCN(c2ncnc3c2ncn3[C@H]2CN(Cc3ccco3)C[C@@H](CO)O2)CC1` gave an activation of 0.92%. With `CCCCN1C(=O)C(=O)N(CC(=O)Nc2cccc(C(C)=O)c2)C1=O` the activation was -0.29%. Work on `COC(=O)c1ccc(SCc2ccccc2)nc1` yielded an activation of -0.21%. In the case of `O=C(Nc1ccc2ccccc2c1)Nc1ccc2snnc2c1`, the activation is reported as 14%. With `Cn1c(N)cc(=O)n(C)c1=S` the activation was -0.09%. In the case of `CN(C)c1ccc(CSc2ccccc2)cc1`, the activation is reported as -0.35%. `O=C(/C=C/c1ccc(F)cc1)NC(=S)NNC(=O)c1cccnc1` gave an activation of 1.3%. `COc1ccc(C2(C)NC(=O)N(CC(=O)c3ccc4c(c3)OCO4)C2=O)cc1` (stereo unspecified) gave an activation of 9.33%. In the case of `CCCc1ccc(OCC(=O)NNC(=S)NC(=O)c2ccco2)cc1`, the activation is reported as 7.19%. Molecule `Cc1cc(=O)n2nc(N3CCCC(C(=O)NCc4ccc(Cl)cc4)C3)sc2n1` (stereo unspecified) has an activation of 0.13%. Molecule `CCOC(=O)[C@]12CCC=C1N(Cc1cccc3ccccc13)C(=O)[C@H](CC(=O)NCc1cccc(C(F)(F)F)c1)C2` has an activation of 0.16%. `COc1ccc(S(=O)(=O)NNC(=O)Nc2ccc(C)cc2)c(OC)c1` gave an activation of 0.08%. Molecule `COc1ccc(Cl)cc1NC(=O)CN(C)Cc1ccc(OC)c(OC)c1` has an activation of 6.25%. In the case of `CC(C)C(=O)NCC(c1cccs1)S(=O)(=O)c1ccc(F)cc1` (stereo unspecified), the activation is reported as 2.59%. Molecule `O=C(COC(=O)c1ccc(Cl)nc1)NCc1ccc2c(c1)OCO2` has an activation of 1.56%. Work on `Cn1nnc(NC(=S)NC(=O)c2ccccc2)n1` yielded an activation of 0.43%. Molecule `Cc1ccc(S(=O)(=O)N2CCC3(CC2)OCCO3)c(C)c1` has an activation of 0.97%. Work on `CCOc1ccccc1NC(=S)NC(=O)CCc1ccccc1` yielded an activation of -0.34%. With `O=C(Nc1ncc([N+](=O)[O-])s1)C1COc2ccccc2O1` (stereo unspecified) the activation was 15.9% (active). For `CC(C)C(=O)Nc1ccc2c3c(cccc13)CC2`, the activation was -0.06%. Work on `Clc1ccc(CSc2nnc([C@@H]3CCCN3)o2)cc1` yielded an activation of 0.78%. `Cc1nc(N)c(Br)c(C)c1Br` gave an activation of -0.78%. Work on `Cc1ccc(C(=O)N/C(=C/c2ccco2)C(=O)NCCc2c[nH]c3ccccc23)cc1C` yielded an activation of 1.71%.
